Measurements from PubChem BioAssay (NCI).
The panel holds about 83,000 compounds, 20% with a hit somewhere; the sample as a whole holds those more often.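 For each line, cells grew in 96-well plates with the test compound present at a single concentration for 48 hours.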 Values without a mark were called inactive. The source made the active and inactive calls. How the source made its calls: active means growth percent below 10; inactive means the rest.

Tests used:
Assay in all cases: NCI-60 one-dose screen, 48 h (100 = growth as untreated, 0 = no growth, -100 = all killed)
Settings in all cases: 10 µM unless noted
SK-MEL-2 melanoma = system: SK-MEL-2 melanoma
EKVX NSCLC = system: EKVX NSCLC
SN12C renal = system: SN12C renal
UO-31 renal = system: UO-31 renal
TK-10 renal = system: TK-10 renal
ACHN renal = system: ACHN renal
CAKI-1 renal = system: CAKI-1 renal
A498 renal = system: A498 renal
CCRF-CEM leukemia = system: CCRF-CEM leukemia
MOLT-4 leukemia = system: MOLT-4 leukemia
SR leukemia = system: SR leukemia
RPMI-8226 leukemia = system: RPMI-8226 leukemia
OVCAR-8 ovarian = system: OVCAR-8 ovarian
OVCAR-4 ovarian = system: OVCAR-4 ovarian
SK-OV-3 ovarian = system: SK-OV-3 ovarian
IGROV1 ovarian = system: IGROV1 ovarian
OVCAR-3 ovarian = system: OVCAR-3 ovarian
HS 578T breast = system: HS 578T breast
NCI/ADR-RES ovarian = system: NCI/ADR-RES ovarian
OVCAR-5 ovarian = system: OVCAR-5 ovarian

SMILES	growth (SK-MEL-2 melanoma)	growth (EKVX NSCLC) [%]	growth (SN12C renal) [%]	growth (UO-31 renal)	growth (TK-10 renal) [%]	growth (ACHN renal)	growth (CAKI-1 renal)	growth (A498 renal)	growth (CCRF-CEM leukemia)	growth (MOLT-4 leukemia)	growth (SR leukemia)	growth (RPMI-8226 leukemia)	growth (OVCAR-8 ovarian)	growth (OVCAR-4 ovarian)	growth (SK-OV-3 ovarian) [%]	growth (IGROV1 ovarian)	growth (OVCAR-3 ovarian)	growth (HS 578T breast)	growth (NCI/ADR-RES ovarian) [%]	growth (OVCAR-5 ovarian) [%]
Clc1ccc(C2CC(c3cccc(Nc4ccncc4)c3)=NN2c2ccc(Cl)cc2)cc1 (stereo unspecified)	85.8%	72.3	39.6	4.62% (active)	50.5	-66.6% (active)	-59.6% (active)	72.1%	2.88% (active)	-5.2% (active)	2.85% (active)	0.298% (active)	-38.9% (active)	-14.5% (active)	83.7	7.44% (active)	31%	54%	11.2	–
COc1ccc(-c2cnc(N)nc2-c2ccc(OC)cc2O)cc1	112%	96.8	98.5	70.2%	99.1	87.9%	86.5%	99.8%	82.4%	77.2%	66.9%	–	89.5%	86.5%	103	83.8%	108%	157%	85.7	102
COc1c(Cl)cc(Cl)c2ccc(C=C3C(=O)NC(=S)NC3=O)nc12	105%	104	100	93.2%	107	101%	91.7%	93.8%	105%	105%	99%	105%	109%	–	106	108%	103%	102%	100	–
COc1cc(/C=C2\C(=O)N(Cc3ccc(Cl)cc3)c3ccccc32)cc(OC)c1OC	90.2%	88.8	24.9	26.6%	20.5	40.6%	24.6%	26.2%	-3.04% (active)	8.46% (active)	-5.2% (active)	-31.7% (active)	–	47.7%	79.3	9.22% (active)	-49.6% (active)	-14.3% (active)	21.4	65.9
Cc1nc2sc(C(=O)Nc3ccccc3)c(N)c2cc1C(=O)c1ccc(C(F)(F)F)cc1	101%	79.3	99.6	90.7%	104	80%	83.6%	5.8% (active)	102%	108%	81.9%	102%	–	87.3%	69.3	101%	110%	85.6%	99	97.9
COc1nccnn1	-31.3% (active)	107	97.1	100%	93.3	100%	108%	92.9%	99.8%	106%	–	70.1%	111%	101%	110	118%	146%	86.7%	101	101
COc1ccc(Cn2nc(-c3cc(OC)c(OC)c(OC)c3)c3c2CCc2cnoc2-3)cc1OC	38%	77.7	60.6	32.7%	72.5	74.9%	50.3%	42.1%	55.6%	36.2%	1.81% (active)	–	79%	70.7%	47	63.4%	39.7%	72.5%	26.1	89.9
O=C(O)C(/C=C/c1ccco1)=N\Nc1nc(-c2ccc(Cl)cc2)cs1	11.5%	67.1	86.8	38.8%	77.6	69%	63.9%	65.2%	24%	40.9%	41.5%	–	36.6%	43.1%	70.9	-10% (active)	-4.27% (active)	77.3%	12.5	98.9
